The supplement of paper PMC12645437, “Orthogonal IMiD-Degron Pairs Induce Selective Protein Degradation in Cells” (ACS Chemical Biology, 2025)
Over roughly 8,300 sequences, “log2 fold change of degron read counts, EGFP-low vs EGFP+ sorted cells (limma voom), compound-induced degradation” has its median near -1.1; the highest 2% begin near 3.2. This is one part of a sample in which the highest values are shown more often than they occur.

Target: T1, CRBN, Q96SW2
T1 chain: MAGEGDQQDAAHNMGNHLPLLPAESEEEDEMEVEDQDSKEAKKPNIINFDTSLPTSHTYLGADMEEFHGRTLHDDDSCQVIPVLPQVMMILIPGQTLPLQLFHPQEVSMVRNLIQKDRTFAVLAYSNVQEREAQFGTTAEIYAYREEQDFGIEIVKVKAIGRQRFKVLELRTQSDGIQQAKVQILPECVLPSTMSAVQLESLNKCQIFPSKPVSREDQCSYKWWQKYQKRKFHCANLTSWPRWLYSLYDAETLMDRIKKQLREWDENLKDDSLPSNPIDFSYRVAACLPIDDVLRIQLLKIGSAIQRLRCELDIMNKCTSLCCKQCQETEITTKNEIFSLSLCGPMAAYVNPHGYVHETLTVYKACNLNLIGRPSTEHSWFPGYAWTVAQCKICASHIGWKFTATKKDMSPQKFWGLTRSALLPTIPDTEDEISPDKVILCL
Assay: log2 fold change of degron read counts, EGFP-low vs EGFP+ sorted cells (limma voom), compound-induced degradation; higher = more compound-induced degradation of the degron-EGFP fusion; degrons are variants of IKZF1/3 zinc finger 2; compound dose not given here
Conditions: Jurkat, 18 h
Description: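 Pooled library of 8380 IKZF3 ZF2 degron mutants (positions 146-167 varied within the IKZF3 130-189 degron; only the varied core is printed, flanks not printed) fused to EGFP with IRES-mCherry, lentivirally expressed in Jurkat cells. mCherry+ cells were treated with one IMiD compound for 18 h (dose not stated) and FACS-sorted into EGFP-low and EGFP+ populations. Degron sequences were counted by NGS, and log2FC (EGFP-low vs EGFP+) was estimated by limma voom over 3 biological replicates.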

[1] = compound: compound 19 (5-tert-butyl-thalidomide)
[2] = compound: compound 22 (5-morpholino-thalidomide)
[3] = compound: compound 33 (diphenyl IMiD analogue)
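Further: pooled lentiviral library of zinc finger degron-EGFP fusions in mCherry-positive Jurkat cells, FACS-sorted after compound exposure, with degron abundance counted by next-generation sequencing.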

| Sequence | log2 fold change of degron read counts [1] | log2 fold change of degron read counts [2] | log2 fold change of degron read counts [3] | log2 fold change of degron read counts (compound: thalidomide) |
| --- | --- | --- | --- | --- |
| LFCNQCGFNCTQKGNLLRHIKL [46L_47F_49N_50Q_52G_53F_54N_55C_67L_, Q9UKT9] | -1.81 | -1.88 | -1.92 | -1.45 |
| FECNQCGAHFTQKGNLLRHIKL [46F_47E_49N_50Q_52G_53A_54H_55F_67L_, Q9UKT9] | -2.49 | -3.01 | -2.49 | -2.34 |
| FQCEICGAIFTQKGNLLRHIKL [46F_47Q_49E_50I_52G_53A_54I_55F_67L_, Q9UKT9] | -0.255 | 3.16 | 2.84 | 3.68 |
| FCCEICGAIFTQKGNLLRHIKL [46F_47C_49E_50I_52G_53A_54I_55F_67L_, Q9UKT9] | 1.48 | 1.57 | 2.5 | 1.97 |
| FMCEICGAIFTQKGNLLRHIKL [46F_47M_49E_50I_52G_53A_54I_55F_67L_, Q9UKT9] | -1.18 | -0.577 | 2.14 | 0.96 |
| FICDVCGASFTQKGNLLRHIKL [46F_47I_49D_50V_52G_53A_54S_55F_67L_, Q9UKT9] | -1.49 | 1.22 | 0.774 | 0.427 |
| FYCEVCGAHFTQKGNLLRHIKL [46F_47Y_49E_50V_52G_53A_54H_55F_67L_, Q9UKT9] | 3.12 | 3.62 | 2.45 | 0.916 |
| FRCEVCGAHFTQKGNLLRHIKL [46F_47R_49E_50V_52G_53A_54H_55F_67L_, Q9UKT9] | -1.19 | -1.13 | 0.668 | 0.202 |
| FVCEVCGAHFTQKGNLLRHIKL [46F_47V_49E_50V_52G_53A_54H_55F_67L_, Q9UKT9] | -0.244 | 1.53 | 1.35 | 1.87 |
| FACEVCGAHFTQKGNLLRHIKL [46F_47A_49E_50V_52G_53A_54H_55F_67L_, Q9UKT9] | 3.16 | 0.662 | 0.411 | -0.296 |
| FTCEVCGAHFTQKGNLLRHIKL [46F_47T_49E_50V_52G_53A_54H_55F_67L_, Q9UKT9] | -0.0867 | 0.738 | 1.47 | 2.04 |
| FWCEVCGAHFTQKGNLLRHIKL [46F_47W_49E_50V_52G_53A_54H_55F_67L_, Q9UKT9] | 3.1 | 3.92 | 1.96 | 0.936 |
| LVCEICGFGCTQKGNLLRHIKL [46L_47V_49E_50I_52G_53F_54G_55C_67L_, Q9UKT9] | 1.26 | 1.94 | 0.702 | 2.41 |
| FMCPICGHYFTQKGNLLRHIKL [46F_47M_49P_50I_52G_53H_54Y_55F_67L_, Q9UKT9] | -2.08 | -2.18 | -1.11 | -1.8 |
| FFCDICGAPFTQKGNLLRHIKL [46F_47F_49D_50I_52G_53A_54P_55F_67L_, Q9UKT9] | 3.92 | 3.16 | 1.06 | -0.36 |
| FFCDICGADFTQKGNLLRHIKL [46F_47F_49D_50I_52G_53A_54D_55F_67L_, Q9UKT9] | -0.121 | -0.935 | -2.01 | -2.27 |
| FQCDICGAPFTQKGNLLRHIKL [46F_47Q_49D_50I_52G_53A_54P_55F_67L_, Q9UKT9] | 2.56 | 3.14 | 0.968 | 3.35 |
| FYCDICGAPFTQKGNLLRHIKL [46F_47Y_49D_50I_52G_53A_54P_55F_67L_, Q9UKT9] | 3.86 | 3.56 | 2.02 | 0.27 |
| FVCDICGAPFTQKGNLLRHIKL [46F_47V_49D_50I_52G_53A_54P_55F_67L_, Q9UKT9] | 1.63 | 3.29 | 1.93 | 2.61 |

| Sequence | log2 fold change of degron read counts [1] | log2 fold change of degron read counts [2] | log2 fold change of degron read counts [3] | log2 fold change of degron read counts (compound: thalidomide) |
| --- | --- | --- | --- | --- |
| FWCDICGAPFTQKGNLLRHIKL [46F_47W_49D_50I_52G_53A_54P_55F_67L_, Q9UKT9] | 2.91 | 2.32 | 1.2 | -0.538 |
| FCCDICGAPFTQKGNLLRHIKL [46F_47C_49D_50I_52G_53A_54P_55F_67L_, Q9UKT9] | 2.7 | 2.21 | 0.465 | 0.477 |
| FMCNICGAVFTQKGNLLRHIKL [46F_47M_49N_50I_52G_53A_54V_55F_67L_, Q9UKT9] | -1.55 | -0.801 | 1.53 | 0.369 |
| FFCEICGHNFTQKGNLLRHIKL [46F_47F_49E_50I_52G_53H_54N_55F_67L_, Q9UKT9] | -2.59 | -3.18 | -2.38 | -2.84 |
| FRCDQCGAHFTQKGNLLRHIKL [46F_47R_49D_50Q_52G_53A_54H_55F_67L_, Q9UKT9] | -2.76 | -2.89 | -2.01 | -2.48 |
| FKCEICGAEFTQKGNLLRHIKL [46F_47K_49E_50I_52G_53A_54E_55F_67L_, Q9UKT9] | -0.284 | -2.59 | -3.54 | -0.121 |
| FCCNICGARFTQKGNLLRHIKL [46F_47C_49N_50I_52G_53A_54R_55F_67L_, Q9UKT9] | 1.4 | 1.76 | 0.552 | 1.57 |
| FGCDICGAPFTQKGNLLRHIKL [46F_47G_49D_50I_52G_53A_54P_55F_67L_, Q9UKT9] | 0.329 | -0.821 | -1.38 | -1.4 |
| FLCDICGAPFTQKGNLLRHIKL [46F_47L_49D_50I_52G_53A_54P_55F_67L_, Q9UKT9] | 1.62 | 2.15 | 2.03 | 1.99 |
| FECDICGAPFTQKGNLLRHIKL [46F_47E_49D_50I_52G_53A_54P_55F_67L_, Q9UKT9] | 1.27 | -1.62 | -0.0281 | 0.305 |
| FNCDICGAPFTQKGNLLRHIKL [46F_47N_49D_50I_52G_53A_54P_55F_67L_, Q9UKT9] | 2.68 | 1.25 | -0.682 | -0.153 |
| FACDICGAPFTQKGNLLRHIKL [46F_47A_49D_50I_52G_53A_54P_55F_67L_, Q9UKT9] | 3.46 | 1.66 | -0.501 | 0.383 |
| FMCDICGAPFTQKGNLLRHIKL [46F_47M_49D_50I_52G_53A_54P_55F_67L_, Q9UKT9] | 2.71 | 3.25 | 3.03 | 1.89 |
| FICDICGAPFTQKGNLLRHIKL [46F_47I_49D_50I_52G_53A_54P_55F_67L_, Q9UKT9] | 1.26 | 3.46 | 2.32 | 2.47 |
| FKCDICGAPFTQKGNLLRHIKL [46F_47K_49D_50I_52G_53A_54P_55F_67L_, Q9UKT9] | 1.21 | 0.288 | -1.35 | 1.02 |
| FDCDICGAPFTQKGNLLRHIKL [46F_47D_49D_50I_52G_53A_54P_55F_67L_, Q9UKT9] | 0.272 | -1.45 | -1.51 | -0.767 |
| FTCDICGAPFTQKGNLLRHIKL [46F_47T_49D_50I_52G_53A_54P_55F_67L_, Q9UKT9] | 2.1 | 2.86 | 1.41 | 1.93 |
| FSCDICGAPFTQKGNLLRHIKL [46F_47S_49D_50I_52G_53A_54P_55F_67L_, Q9UKT9] | 2.36 | 1.62 | 0.275 | 0.668 |
| FRCDICGAPFTQKGNLLRHIKL [46F_47R_49D_50I_52G_53A_54P_55F_67L_, Q9UKT9] | 3.17 | 3.53 | 3.32 | 3.52 |
